Screening results (PubChem)
KB-V1 cytotox: qHTS assay for MDR1-selective chemotherapeutics: Primary screen using the drug-selected MDR subline cells KB-V1. KB-V1 MDR cells viability, CellTiter-Glo, 72 h. Potency, µM (series often up to 46.1 µM), most hits filed as cytotoxic. 400,000 compounds, 3.4% hits. AID 1347076, 2019; also: % is scaled to controls: 0 for no effect and ±100 for the full control effect; nearly all actives have a fitted effect of over 60% in size
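Luminescent ATP read-out (CellTiter-Glo, 10 min) measures survival of drug-selected KB-V1 MDR cells after 72 h, 37 degrees C compound exposure. Medium: phenol-red-free DMEM, 10% FBS. Values from fitted concentration-response curves.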
S2 tox: Viability Counterscreen for Primary qHTS for Inhibitors of ATXN expression. S2 cells (HEK-293 line with an ATXN2-luciferase reporter) viability, CellTiter-Fluor protease fluorescence, 24 h. Potency, µM (highest dose often 56.7 µM), actives largely listed as cytotoxic. 400,000 compounds, 0.49% hits; also: nearly all actives have a fitted effect of over 40% in size
ATXN2 expr inh: Primary qHTS for Inhibitors of ATXN expression; 360,000 compounds, 0.72% hits; HEK-293 ATXN2-luciferase reporter, luminescence, 24 h; Potency, µM (series often up to 57 µM), for the others: at the top dose activity change, negative = inhibition, actives largely listed as inhibitors; also: % is scaled to controls: 0 for no effect and ±100 for the full control effect; nearly all actives have a fitted effect of over 55% in size
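ATXN2-luciferase reporter cells (luciferase flanked by upstream and downstream ATXN2 gene portions) were treated 24 h at 37 °C with compounds at up to 57 uM. SteadyGlo luminescence gave expression; GF-AFC fluorescence gave viability.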
HepG2 viability: qHTS for Inhibitors of TGF-b: Cytotox Counterscreen | Potency, µM (series often up to 46.1 µM), without a hit: top-dose activity change, negative = cytotoxicity, actives largely listed as cytotoxic | AID 588856, 2011 | HepG2 CAGA-GFP viability, ATP luminescence, 18 h | 410,000 compounds, 0.76% hits
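HepG2 CAGA-GFP cells (1000/well, DMEM with 1% FBS) received compound, then TGF-beta at 500 pg/mL final, and were incubated 18 hours at 37 degrees C. Viability was read by CellTiter-Glo luminescence. Media-only wells were set as complete cell-killing and DMSO as no toxicity.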
TGFb inhibitor: qHTS for Inhibitors of TGF-b; 410,000 compounds, 1.2% hits; HepG2 CAGA-GFP TGF-b/SMAD3 reporter, GFP fluorescence, 18 h; TGF-beta stimulated, 500 pg/mL final; Potency, µM (highest dose often 46.1 µM), without a hit: at the top dose activity, negative = inhibition, most hits filed as inhibitors; also: % is scaled to controls: 0 for no effect and ±100 for the full control effect; nearly all actives have a fitted effect of over 65% in size
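Using HEPG2 CAGA-GFP reporter cells at 1000 cells/well, we pinned test compounds, stimulated with recombinant TGF-beta (500 pg/mL final) and measured total well GFP after 18 h.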
KB-3-1 tox: qHTS assay for MDR1-selective chemotherapeutics: Primary screen using the parental adenocarcinoma cell KB-3-1; KB-3-1 viability, CellTiter-Glo ATP luminescence, 72 h; 400,000 compounds, 1.4% hits; Potency, µM (top dose mostly 46.1 µM), actives largely listed as cytotoxic; also: % is scaled to controls: 0 for no effect and ±100 for the full control effect; nearly all actives have a fitted effect of over 60% in size
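Parental KB-3-1 adenocarcinoma cells in phenol-red-free DMEM with 10% FBS were pin-treated with compounds at several concentrations, incubated 72 h at 37 °C, and viability read by CellTiter-Glo luminescence; concentration-effect curves were fitted after normalization.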
Starred values were filed as active, the others as inactive; ! = not active in a repeat; [ ] = remark or other dose. A selection: hits, their analogues and other compounds. The true share with any hit is near 5.9%. Calls follow the shape of the dose curve; as a rule, active = well fitted curve in the direction sought with a large enough effect; inconclusive = small, poorly fitted or top-dose-only effect, or another doubt; inactive = no such curve, though single readings can be large; an effect the other way counts as inactive or inconclusive. Potency is read from the fitted curve at half-maximal effect.

What do the screens show for `CCOC(=O)c1[nH]c(C)c(C(=O)NCc2ccc(C)cc2)c1C`?
KB-V1 cytotox: inactive; S2 tox: inactive; ATXN2 expr inh: -28%; HepG2 viability: -3%; TGFb inhibitor: 5%; KB-3-1 tox: inactive

How did Cc1ccc(Nc2cc(C)c(C#N)c3nc4ccccc4n23)cc1Cl do in these assays?
KB-V1 cytotox: inactive; S2 tox: inactive; ATXN2 expr inh: 7%; HepG2 viability: -7%; TGFb inhibitor: 0%; KB-3-1 tox: inactive

How did Cc1nn(-c2ccccc2)c2c1/C(=N/O)CC(C)(C)C2 do in these assays?
KB-V1 cytotox: 16µM*; S2 tox: inactive; ATXN2 expr inh: 3%; HepG2 viability: 1%; TGFb inhibitor: 1%; KB-3-1 tox: inactive

How did O=C(NC1=C(Nc2ccc(F)cc2)C(=O)c2ccccc2C1=O)c1ccc(Cl)cc1 do in these assays?
KB-V1 cytotox: inconclusive; S2 tox: inactive; ATXN2 expr inh: -10%; HepG2 viability: 11µM*; TGFb inhibitor: 11µM*; KB-3-1 tox: inconclusive

How did COc1ccc(CNc2ccncc2)c(OC)c1OC do in these assays?
KB-V1 cytotox: inactive; S2 tox: inactive; ATXN2 expr inh: 17%[2.22 µM]; HepG2 viability: -3%; TGFb inhibitor: 2%; KB-3-1 tox: inactive

What do the screens show for `COc1ccc(OC)c(N(CC(=O)N2CCC(C)CC2)S(=O)(=O)c2ccccc2)c1`?
KB-V1 cytotox: 7.3µM*; S2 tox: inconclusive; ATXN2 expr inh: -12%; HepG2 viability: -3%; TGFb inhibitor: -10%; KB-3-1 tox: inactive

How did Cc1ccc(NC(=O)C(Cc2ccccc2)NS(=O)(=O)c2cccc3nsnc23)c(C)c1 (stereo not given) do in these assays?
KB-V1 cytotox: inconclusive; S2 tox: inactive; ATXN2 expr inh: -2%; HepG2 viability: -17%; TGFb inhibitor: -11%; KB-3-1 tox: inactive

What do the screens show for `COc1ccc(N(CC(=O)NC2CCCC2)C(=O)Cn2nnc(-c3ccc(C)o3)n2)cc1`?
KB-V1 cytotox: inconclusive; S2 tox: inactive; ATXN2 expr inh: -12%; HepG2 viability: 8%; TGFb inhibitor: 17%; KB-3-1 tox: inactive

What do the screens show for `Cc1ccc(NC(=S)N(CCCN2CCC(C)CC2)Cc2ccco2)cc1C`?
KB-V1 cytotox: 23µM*; S2 tox: inactive; ATXN2 expr inh: -27%; HepG2 viability: -3%; TGFb inhibitor: 3%; KB-3-1 tox: inactive

How did COc1cccc(/C=N/NC(=O)c2[nH]c(C)c(C(=O)N/N=C/c3cccc(OC)c3O)c2C)c1O do in these assays?
KB-V1 cytotox: inactive; S2 tox: inactive; ATXN2 expr inh: 14µM*; HepG2 viability: -46%; TGFb inhibitor: inconclusive; KB-3-1 tox: inconclusive

Results for COc1ccc(OC)c(C2=CC(=O)C[C@H](c3ccc4c(c3)OCO4)C2)c1 ?
KB-V1 cytotox: inconclusive; S2 tox: inactive; ATXN2 expr inh: -20%; HepG2 viability: -18%; TGFb inhibitor: -19%; KB-3-1 tox: 10µM*

What do the screens show for `COc1ccc(Nc2ccc(S(=O)(=O)N3CCCCCC3)cc2[N+](=O)[O-])cc1`?
KB-V1 cytotox: 2.9µM*; S2 tox: inactive; ATXN2 expr inh: -25%; HepG2 viability: -4%; TGFb inhibitor: inconclusive; KB-3-1 tox: inconclusive

What do the screens show for `CCCCOC(=O)c1ccc(NS(=O)(=O)c2c(C)nc3scc(C)n3c2=O)cc1`?
KB-V1 cytotox: 8.2µM*; S2 tox: inactive; ATXN2 expr inh: -8%; HepG2 viability: -29%; TGFb inhibitor: 11µM*; KB-3-1 tox: inactive

What do the screens show for `COc1cccc(C(=O)NCC2Cc3cccc(-c4ncccn4)c3O2)c1OC` (stereo not given)?
S2 tox: inactive

Results for CC(=O)Nc1ccc(C)cc1-c1nc2ccccc2n(Cc2cccc(Br)c2)c1=O ?
KB-V1 cytotox: inactive; HepG2 viability: -1%; TGFb inhibitor: inconclusive; KB-3-1 tox: inactive

How did Cc1cccc(N2CCN(Cc3cn(C)nc3-c3ccccc3F)CC2)n1 do in these assays?
KB-V1 cytotox: inconclusive; S2 tox: inactive; ATXN2 expr inh: -37%; HepG2 viability: -24%; TGFb inhibitor: inconclusive; KB-3-1 tox: 5.8µM*

What do the screens show for `CCC(=O)O[C@H]1[C@H](O[C@@H]2[C@@H](C)[C@H](O[C@H]3C[C@@](C)(OC)[C@@H](O)[C@H](C)O3)[C@@H](C)C(=O)O[C@H](CC)[C@@](C)(O)[C@H](O)[C@@H](C)C(=O)[C@H](C)C[C@@]2(C)O)O[C@H](C)C[C@@H]1N(C)C`?
S2 tox: 16µM*!; ATXN2 expr inh: 6%

Results for C[C@H](NC(=O)OCc1ccccc1)C(=O)NNC(=O)[C@H](Cc1ccccc1)NC(=O)OC(C)(C)C ?
KB-V1 cytotox: inactive; S2 tox: inactive; ATXN2 expr inh: 7%; HepG2 viability: -10%; TGFb inhibitor: -29%; KB-3-1 tox: inactive

Results for O=C(Nc1ccccc1)c1ccc2c(c1)CCN2S(=O)(=O)c1ccccc1 ?
KB-V1 cytotox: inactive; S2 tox: inconclusive; HepG2 viability: -32%; TGFb inhibitor: -17%; KB-3-1 tox: inconclusive

What do the screens show for `CCCCNC(=O)c1cc(-c2ccc(F)cc2)on1`?
KB-V1 cytotox: 16µM*; S2 tox: inactive; ATXN2 expr inh: 28%; HepG2 viability: -12%; TGFb inhibitor: 6%; KB-3-1 tox: 18µM*

How did COc1ccccc1CNc1nc(NCC2CC2)nc2ccsc12 do in these assays?
KB-V1 cytotox: inactive; ATXN2 expr inh: inconclusive; HepG2 viability: 10µM*; TGFb inhibitor: 13µM*; KB-3-1 tox: inconclusive

What do the screens show for `Cc1ccc(NC(=O)c2nc(S(C)(=O)=O)ncc2N(Cc2ccccc2)Cc2ccco2)c(C)c1`?
KB-V1 cytotox: inactive; S2 tox: inactive; ATXN2 expr inh: 0%; HepG2 viability: -5%; TGFb inhibitor: 0%; KB-3-1 tox: inactive

How did Fc1cccc(/C=N/Nc2nccnc2Cl)c1 do in these assays?
KB-V1 cytotox: 5.8µM*; S2 tox: inactive; ATXN2 expr inh: 44%; HepG2 viability: -96%; TGFb inhibitor: 16%; KB-3-1 tox: inconclusive

How did COc1ccc(OC(C)C(=O)N(C)Cc2nc(-c3ccc(OC)cc3)no2)cc1 (stereo not given) do in these assays?
KB-V1 cytotox: 18µM*; S2 tox: inactive; ATXN2 expr inh: -16%; HepG2 viability: 2%; TGFb inhibitor: 2%; KB-3-1 tox: inconclusive
